Assay outcomes: PubChem BioAssay, National Center for Advancing Translational Sciences (NCATS)
This is a sample that favours compounds with a hit; in the whole collection about 19% have one here.
HT1080 IDH1KD tx: kills HT-1080 cells with IDH1 knockdown. AID 686971. HT-1080 IDH1 knockdown viability, ATP luminescence, 48 h. Potency, µM (top dose mostly 46.1 µM), inactives show at the highest dose activity, negative = toxicity, usual class: cytotoxic. 2% of 360,000 active;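 further: potency means the concentration at half of the fitted maximal effect; 0% = DMSO wells and -100% = cell-free medium wells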
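Knockdown cells (IDH1KD HT-1080) received compounds 2 h after plating at 750 cells/well and were kept 48 h at 37 °C in 5% FBS RPMI. A CellTiter-Glo luminescence read gave % activity for curve fitting.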
IL-1B inflam inh: inhibitors of inflammasome signaling (IL-1 beta secretion) | THP-1 LPS/ATP IL-1B secretion, AlphaLISA, 16 h; active compounds read low | activity change, % at 57.5 µM | 4.7% of 360,000 active | AID 743279; in the data active means activity change below about -50%; inconclusive means mostly about -30% to -49%
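Secreted IL-1B measured by AlphaLISA bead assay after 16 h compound exposure of THP-1 cells; compounds (final up to 57.5 uM) added 1 h before LPS (250 ng/mL) and ATP (1.25 mM) stimulation; lower signal means less secretion.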
HT1080-NT tox: kills 2HG-producing HT-1080-NT fibrosarcoma cells; HT-1080-NT fibrosarcoma viability, CellTiter-Glo ATP luminescence, 48 h; Potency, µM (doses to about 46.1 µM), for inactives: at the highest dose activity, negative = less viability, most hits filed as cytotoxic; 1.6% of 360,000 active; AID 686970;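 further: NT is the 2HG producing partner of a matched IDH1 knockdown line; potency means the concentration at half of the fitted maximal effect; 0% = DMSO-treated cells and -100% = media-only wells without cells; nearly all actives have a fitted effect of over 55% in size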
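Read-out is CellTiter-Glo luminescence after 10 minutes at room temperature, following 48 hours' compound treatment of HT-1080-NT cells (750 cells/well, RPMI, 5% FBS, 37 degrees C).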
TDP1 cell CPT: DT40-hTDP1 cell growth loss with CPT; chicken DT40 Tdp1-/-;hTDP1 cells + 20 nM CPT, ATP luminescence, 48 h; Potency, µM (titrated, usually from 46.2 µM), for the others: top-dose activity change, negative = growth inhibition, usual class: inhibitors; 12% of 420,000 active; further: potency means the concentration at half of the fitted maximal effect; nearly all actives have a fitted effect of over 55% in size
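Chicken DT40 Tdp1-/- cells complemented with human TDP1, 400 cells/well, exposed to compounds plus 20 nM camptothecin for at least 48 h at 37 C; viability read as ATP content by CellTiter-Glo luminescence.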
TDP1 cell noCPT: qHTS for Inhibitors of human tyrosyl-DNA phosphodiesterase 1 (TDP1): qHTS in cells in absence of CPT; DT40 Tdp1-/- hTDP1 cells, no CPT, ATP luminescence, 48 h; Potency, µM (series often up to 46.2 µM), for the others: top-dose activity change, negative = growth inhibition, hits mostly inhibitors; 15% of 420,000 active; further: potency means the concentration at half of the fitted maximal effect; nearly all actives have a fitted effect of over 55% in size
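Chicken DT40 Tdp1-/- cells complemented with human TDP1, screened without camptothecin (DMSO vehicle only), 400 cells/well. Compounds pin-transferred, cells incubated at 37 °C for at least 48 hr. Growth read as ATP-dependent luminescence (CellTiter-Glo, 30 min at RT).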
Active calls of the source: *; ? = inconclusive; nt = no result shown; + = active, no number; [ ] = dose if it differs, or a comment. Unless noted, the call rests on the fitted dose curve; in most records, active means well fitted curve in the direction sought with a large enough effect; inconclusive means small, poorly fitted or top-dose-only effect, or another doubt; inactive means no such curve, though single readings can be large; an effect the other way counts as inactive or inconclusive. Unless noted, on the % scale 0 is the no-effect control and ±100 the full control effect.

SMILES | HT1080 IDH1KD tx | IL-1B inflam inh | HT1080-NT tox | TDP1 cell CPT | TDP1 cell noCPT
CCOC(=O)c1ccc(CNC(=O)c2cc(C(C)(C)C)oc2C)o1 | -9.2% | 1.3 | -9.2% | ? | ?
CCCCC1(C)OC(=O)C(=Cc2ccc(N(C)C)cc2)C(=O)O1 (stereo not given) | 13.8% | 5.1 | 9.3% | -0.1% | 0.2%
CSCCC(NC(=O)COc1ccccc1)C(=O)OC(C)C(=O)Nc1ccccc1C (stereo not given) | 2.4% | -9.5 | -0.9% | -25.0% | 1.3%
COc1cc(/C=N/NC(=O)CSc2nc3ccccc3n2C)cc(OC)c1OC | -10.0% | 0.0 | -1.6% | -19.0% | ?
CC1CCC(NC(=O)COC(=O)c2ccco2)CC1 (stereo not given) | 9.7% | -8.6 | 2.2% | 3.2% | 2.4%
CCC1CN(CCC(=O)N2CCCN(C(=O)c3ccco3)CC2)Cc2cc(OC)ccc2O1 (stereo not given) | nt | nt | nt | -8.6%[9.04 µM] | -5.0%
Cc1c(C(=O)NCc2ccc(C(C)C)cc2)sc(=O)n1Cc1ccc(S(=O)(=O)N(C)C)cc1 | ? | -25.2 | -14.8% | 13µM* | 9.2µM*
O=C(Oc1cccc(-c2cnc3ccccc3n2)c1)c1ccco1 | -12.1% | 0.0 | -20.5% | -15.0% | -27.8%
CCOC(=O)c1ccc(NC(=O)c2nn(C)c3c2COc2ccccc2-3)cc1 | nt | nt | nt | ? | -4.5%
CCN(CC(=O)NC(C)(C)C)Cc1nc2c(Br)cc(Br)cc2c(=O)[nH]1 | ? | -100.5* | -3.6% | ? | ?
CCN(CC(=O)Nc1c(F)cccc1F)C(=O)C1CCN(S(=O)(=O)c2ccccc2C(=O)OC)CC1 | -0.3% | -18.0 | 3.2% | 0.0% | -19.1%
C=CCSc1nc(C)cc(/C=C\c2ccccc2)c1C#N | 5.4% | -4.6 | 3.2% | -23.0% | -8.5%
Cc1ccc(OCCOc2cccc3ccc(C)nc23)c([N+](=O)[O-])c1 | -8.0% | 23.8 | -20.3% | ? | 16.4µM*
COc1cccc(C(=O)Cn2c(=O)n(CC3CCCO3)c(=O)c3ccccc32)c1 (stereo not given) | -0.8% | 13.8 | -2.0% | ? | ?
CCc1ccc(CN(C)Cc2nc(-c3cccc(Cl)c3)no2)nc1 | 11.8% | 21.0 | -3.2% | -32.7% | ?
CCOC(=O)c1ccc2c(c1)NCc1cccc(OC)c1O2 | 7.1% | 3.2 | 19.0% | 10.3µM* | 10.3µM*
CC1=CC(C)(C)N(C(=O)CN2C(=O)c3ccccc3C2=O)c2ccccc21 | 0.8% | 1.2 | 9.7% | ? | ?
COc1ccc2cc(C(=O)C3CCCN(Cc4cccc(C)n4)C3)ccc2c1 (stereo not given) | 23.1µM* | -109.3* | ? | 2.59µM* | 8.2µM*
COc1cccc(/C=N/NC(=O)CNC(=O)/C=C\c2ccccc2)c1O | 21.9% | 37.2 | -3.3% | ? | 2.06µM*
Cc1cc(C)n(CCc2nc(-c3ccc(C(C)(C)C)cc3)cs2)n1 | -9.8% | -50.7* | -5.5% | 23.1µM* | 11.6µM*
Cc1ccc(/C=C/C(=O)c2ccc([N+](=O)[O-])o2)cc1 | 3.66µM* | -113.3* | 11.6µM* | 1.64µM* | 2.06µM*
Cc1cc(C(=O)OCC(=O)Nc2ccc(F)cc2F)c(C)o1 | 2.1% | -55.3* | 3.0% | -8.0% | 2.6%
Cc1ccc2nc(N3CCN(C)CC3)c(C#N)cc2c1 | 0.5% | -9.8 | 0.0% | -5.0% | -11.7%
Cc1cc(NC(=O)c2c(Cl)cccc2Cl)no1 | 2.4% | -3.5 | 2.1% | 4.1% | -6.1%
CC1=C(C(=O)N(C(C)C)C(C)C)CC(CC(=O)NCc2ccco2)C(=O)N1Cc1ccc(F)cc1 (stereo not given) | 11.1% | -14.1 | 13.5% | -6.9% | -19.9%
SMILES | HT1080 IDH1KD tx | IL-1B inflam inh | HT1080-NT tox | TDP1 cell CPT | TDP1 cell noCPT
O=C(CN1C(=O)/C(=C/c2ccc(F)cc2)SC1=S)NC1C=CS(=O)(=O)C1 (stereo not given) | 5.4% | -28.2 | 9.5% | ? | ?
CCc1cccc(C)c1NC(=O)CCn1c(=O)c2cccn2c2ccccc21 | nt | nt | nt | ? | 23.1µM*
COc1ccccc1CNC(=O)c1cc2c(=O)oc3ccc(C)cc3c2s1 | nt | nt | nt | 3.1% | ?
CCOC(=O)c1cc(-c2ccccc2)n(CC(=O)Nc2ccc(OC)cc2OC)c1C | nt | nt | nt | 16.4µM* | ?
CCOC(=O)c1c(NC(=O)CN2CCCc3ccccc32)sc(C(C)=O)c1C | -2.8% | 12.7 | -3.1% | ? | 20.6µM*
CN(C(=O)C1CCC(CNS(=O)(=O)c2cccc3cccnc23)CC1)C1CCCCC1 (stereo not given) | -20.2% | -17.3 | -12.9% | ? | 14.6µM*
Fc1ccc(NC(=S)N2CCCN(c3ccc(C(F)(F)F)cn3)CC2)c(F)c1 | ? | -18.9 | 23.1µM* | 16.4µM* | 18.4µM*
CCOc1ccc(C(=O)Nc2ccc(S(=O)(=O)N3C[C@@H]4C[C@@H](C3)c3cccc(=O)n3C4)cc2)cc1 | 23.1µM* | 29.2 | ? | 20.6µM* | 11.6µM*
CCOC(=O)N1CCN(C(=O)CN(Cc2ccc(Cl)cc2)S(=O)(=O)c2ccc(C)cc2)CC1 | 2.1% | 4.6 | -1.9% | 15.8µM* | ?
Cc1ccc(S(=O)(=O)Nc2cccc(C(=O)N3CCCC3)c2)cc1F | -2.2% | 13.8 | -10.7% | ? | -2.8%
CCCCCCN1C[C@H](O)[C@@H](n2cc(C3CC3)nn2)C[C@@H]1c1ccccc1 | -1.3% | 23.2 | 2.1% | ? | 23.1µM*
CCC12CCCN3CCC4(C(=C(C(=O)OC)C1)Nc1ccccc14)C32 (stereo not given) | 0.7% | 25.7 | 0.3% | 16.4µM* | 16.4µM*
CCCOc1cccc(C2C(C(=O)c3cccs3)=C(O)C(=O)N2CCN2CCOCC2)c1 (stereo not given) | 11.2% | 0.0 | 10.6% | -3.5% | 3.5%
O=C(CN1CCN(C(=O)CN2C(=O)NC3(CCCC3)C2=O)CC1)Nc1cccc(F)c1 | 8.5% | 19.5 | 8.5% | 6.6% | 0.0%
COc1ccc([N+](=O)[O-])cc1/C=N/Nc1nc(N2CCCCC2)nc(N2CCCCC2)n1 | 19.2% | 20.3 | 14.7% | ? | ?
CC(C)NC(=O)N(C)C[C@H]1Oc2ccc(NC(=O)Cc3ccccc3)cc2C(=O)N([C@H](C)CO)C[C@@H]1C | 8.2% | 3.1 | 8.4% | -9.1% | -15.1%
CCOc1ccc(-n2c(=O)c3sc4ccccc4c3n(Cc3cccc(C)c3)c2=O)cc1 | nt | nt | nt | 1.1% | -28.6%
COc1ccccc1CN(Cc1cc2cc3c(cc2[nH]c1=O)OCCO3)Cc1nnnn1Cc1ccco1 | 1.6% | 19.6 | -12.3% | 25.9µM* | ?
COC(=O)C[C@H]1C=C[C@H](NC(=O)c2ccccn2)[C@@H](CO)O1 | 18.7% | 9.8 | 4.0% | -8.2% | -1.4%
CCOC(=O)c1noc2ncnc(N3CCN(c4ccccc4OC)CC3)c12 | nt | nt | nt | 4.61µM* | 2.91µM*
O=C(NCCCN1CCOCC1)c1ccc(Sc2ccc(Br)cc2)c([N+](=O)[O-])c1 | 9.7% | 15.8 | -1.2% | 6.51µM* | 10.3µM*
CC1=CC(C)(C)N(S(=O)(=O)c2ccc(C)cc2)c2ccccc21 | ? | 33.6 | 6.31µM* | 11.6µM* | 18.4µM*
